Records with an inconclusive call do not appear. A call without a number means that no potency is given here. Active and inactive are the calls of the source. Calls follow the shape of the full dose curve.

The target in the experiment is Progesterone receptor (Homo sapiens) (UniProt P06401). The experiment is described as follows: qHTS assay to identify small molecule agonists of the progesterone receptor (PR) signaling pathway (AID 1346784). Also: nearly all actives have a fitted effect of over 30% in size. The conditions noted are these: PR-UAS-bla HEK293T, beta-lactamase FRET ratio, 16 h; series mostly up to 92.4 µM. The source says: U.S. Tox21 Program National Center for Advancing Translational Sciences [NCATS] NIH Chemical Genomics Center [NCGC] U.S. Environmental Protection Agency [EPA] National Institutes of Environmental Health Sciences [NIEHS] National Toxicology Program [NTP] U.S. Food and Drug Administration [FDA] […] Endocrine disrupting chemicals (EDCs) and their interactions with steroid hormone receptors like PR causes disruption of normal endocrine function. To identify the compounds that activate PR signaling, a PR-UAS-bla GripTite cell line i.e. PR-UAS-bla HEK 293T (Invitrogen, Carlsbad, CA, USA) containing a beta-lactamase reporter gene under the control of an Upstream Activator Sequence (UAS) was used to screen Tox21 10K compound library.
Chain of Progesterone receptor (Homo sapiens) (P06401 whole entry, looked up): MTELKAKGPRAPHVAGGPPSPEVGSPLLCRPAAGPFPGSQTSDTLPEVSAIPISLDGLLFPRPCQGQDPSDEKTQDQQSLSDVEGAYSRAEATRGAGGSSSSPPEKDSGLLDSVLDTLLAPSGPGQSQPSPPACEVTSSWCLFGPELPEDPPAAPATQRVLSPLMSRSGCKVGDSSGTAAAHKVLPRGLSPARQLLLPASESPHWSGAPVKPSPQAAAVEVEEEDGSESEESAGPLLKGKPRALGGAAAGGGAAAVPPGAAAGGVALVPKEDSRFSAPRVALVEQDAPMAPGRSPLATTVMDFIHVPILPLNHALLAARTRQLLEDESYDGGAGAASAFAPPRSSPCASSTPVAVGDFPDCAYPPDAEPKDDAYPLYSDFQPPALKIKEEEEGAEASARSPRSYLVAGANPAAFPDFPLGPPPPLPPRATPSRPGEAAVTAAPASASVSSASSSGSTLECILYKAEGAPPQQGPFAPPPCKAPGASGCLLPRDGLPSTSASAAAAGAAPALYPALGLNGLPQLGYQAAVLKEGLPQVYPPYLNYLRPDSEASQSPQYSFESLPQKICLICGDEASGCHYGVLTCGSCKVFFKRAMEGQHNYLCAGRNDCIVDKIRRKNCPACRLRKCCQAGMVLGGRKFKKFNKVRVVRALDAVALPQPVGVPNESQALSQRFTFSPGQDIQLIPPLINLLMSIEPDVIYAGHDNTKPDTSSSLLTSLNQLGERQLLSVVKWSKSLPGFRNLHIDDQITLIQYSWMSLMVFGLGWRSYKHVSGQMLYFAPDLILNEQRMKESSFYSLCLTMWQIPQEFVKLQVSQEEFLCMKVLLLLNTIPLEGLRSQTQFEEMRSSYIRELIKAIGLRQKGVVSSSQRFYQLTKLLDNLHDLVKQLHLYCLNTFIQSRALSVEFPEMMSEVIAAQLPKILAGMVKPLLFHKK
Tox21 Assay Protocol Summary: PR-UAS-bla HEK 293T cells were dispensed at 3,000 cells/5 uL of assay medium containing 2% charcoal stripped FBS per well into black wall/clear-bottom 1536-well plates using a Multidrop Combi (ThermoFisher Scientific, Waltham, MA) dispenser. After the assay plates were incubated at a 37C and 5% CO2 for 6hr, 23 nL of compounds dissolved in DMSO, positive controls or DMSO only was transferred to the assay plate by a Pintool station (Kalypsys, San Diego, CA). The plates were incubated at 37C and 5% CO2 for 16hr. Then 1 uL of LiveBLAzer B/G FRET substrate was added using a BioRAPTR FRD (Flying Reagent Dispenser, Aurora Discovery, San Diego, CA). After the plates were incubated at room temperature for 2 hours, fluorescence intensity was measured by an Envision plate reader (PerkinElmer, Shelton, CT).
(Quantitative high-throughput screening tests each substance at several concentrations.)
With `O=P(O)(Oc1ccccc1)Oc1ccccc1`, the Potency entry is “inactive”.
Turning to `CCN(CC)C(C)C(=O)c1ccccc1` (stereo not given), the Potency result is “inactive”.
Regarding `CSc1ccc(C(=O)C(C)(C)N2CCOCC2)cc1`, the Potency result was “inactive”.
In the case of `O=NN1CCN(N=O)CC1`, the Potency result is “inactive”.
Regarding `CCOC(=O)NC(=S)Nc1ccccc1NC(=S)NC(=O)OCC`, the Potency result was “inactive”.
With `Fc1ccc(C2(Cn3cncn3)OC2c2ccccc2Cl)cc1` (stereo not given) the entry was “inactive”; with `CCCCc1c(C)nc(NCC)[nH]c1=O`, “inactive”.
Take `C[C@H]1CCC[C@H](O)CCCCCc2cc(O)cc(O)c2C(=O)O1`: the Potency result is “inactive”.
With `CC(C)(C)C(=O)C(Oc1ccc(Cl)cc1)n1cncn1` (stereo not given), the Potency result is “inactive”.
For the molecule `Cc1ccccc1CO[C@@H]1C[C@@]2(C(C)C)CC[C@]1(C)O2`, the Potency result was “inactive”.
With `O=C1CN=C(c2ccccc2)c2cc([N+](=O)[O-])ccc2N1` the entry was “inactive”; with `CN1CCC(O)(c2ccc(F)cc2)C(C(=O)c2ccc(F)cc2)C1` (stereo not given), “inactive”; with `Cc1cc(C)nc(Nc2ccccc2)n1`, “inactive”.
As for `CCOP(=O)(OCC)OP(=O)(OCC)OCC`, the Potency entry is “inactive”.
Turning to `COP(=S)(OC)Oc1c(Cl)cc(C)cc1Cl`, the Potency entry was “inactive”.
With `Cc1cc(C)c(C(=O)P(=O)(C(=O)c2c(C)cc(C)cc2C)c2ccccc2)c(C)c1` the entry was “inactive”.
With `Cc1ncc(CNC(=O)N(CCCl)N=O)c(N)n1` the entry was “inactive”.
As for `N#Cc1ccncc1`, the entry is “inactive”; as for `COc1ccc2c(c1OC)CN1CCc3cc4c(cc3C1C2)OCO4` (stereo not given), “inactive”; as for `CS(=O)(=O)c1cc(C(F)(F)F)ccc1C(=O)c1cnoc1C1CC1`, “inactive”.
For the molecule `COc1cccc(C(=O)NN(C(=O)c2cc(C)cc(C)c2)C(C)(C)C)c1C`, the Potency entry is “inactive”.
`CC1CCCCC1NC(=O)Nc1ccccc1` (stereo not given): the Potency result is “inactive”.
On to `CC(C)(C)NCC(O)c1cc(Cl)c(N)c(Cl)c1` (stereo not given), for which the Potency result was “inactive”.
Turning to `CNC(=O)Oc1c(C(C)(C)C)cc(C)cc1C(C)(C)C`, the Potency entry was “inactive”.
Take `C(CCOCC1CO1)COCC1CO1` (stereo not given): the Potency entry was “inactive”.
`CCS(=O)(=O)C(C)(C)S(=O)(=O)CC`: the Potency result was “inactive”.
Turning to `COc1ncc(F)c2nc(S(=O)(=O)Nc3c(F)cccc3F)nn12`, the Potency result was “inactive”.
Regarding `O=C1CN2CCOC2(c2ccccc2Cl)c2cc(Cl)ccc2N1` (stereo not given), the Potency entry was “inactive”.
For `BrCCCCCCBr`, the Potency entry was “inactive”.
As for `c1coc(-c2nc3ccccc3[nH]2)c1`, the Potency result was “inactive”.
With `CC(N)=S` the entry was “inactive”.
Take `CCOC(=O)/C=C(C)/C=C/C[C@@H](C)CCCC(C)C`: the Potency entry is “inactive”.
With `CC(C)[N+](=O)[O-]` the entry was “inactive”; with `NC(=O)c1cc([N+](=O)[O-])cc([N+](=O)[O-])c1`, “inactive”.
As for `ClC(Br)Br`, the entry is “inactive”; as for `CC(C=O)Cc1ccc2c(c1)OCO2` (stereo not given), “inactive”; as for `Nc1c(Br)cc([N+](=O)[O-])cc1[N+](=O)[O-]`, “inactive”.
As for `CN1C(=S)CN=C(c2ccccc2)c2cc(Cl)ccc21`, the entry is “inactive”; as for `Nc1cnn(-c2ccccc2)c(=O)c1Cl`, “inactive”.
For `CN1C[C@@H](NS(=O)(=O)N(C)C)C[C@@H]2c3cccc4c3c(cn4C)C[C@H]21`, the Potency entry was “inactive”.

The values are drawn from PubChem BioAssay (Tox21).
